Results from ChEMBL document CHEMBL3988442, “University of Dundee, Small-Polar-MMV Screening Library” (2021).

molecular target: AMP-activated protein kinase, AMPK (Homo sapiens) (UniProt P54646+O43741+P54619+Q9UGJ0+Q9Y478+Q13131+Q9UGI9); test: AMP-dependent Kinase enzyme assay. An in vitro enzyme assay that detects ADP turnover that is directly proportional to AMPK activity. This uses naive AMPK that is activated during the assay with MK-8722; type: functional; design: scale not given: direction of the effect not stated beside the values; settings: 30 µM

| SMILES | Percent Effect |
| --- | --- |
| Cc1ccccc1CN1CCCC1c1cccc(Nc2nccs2)n1 (stereo not given) | 16.4% |
| CC(NS(N)(=O)=O)c1ccc(OCc2ccc(F)cc2)cc1 (stereo not given) | 3.51% |
| NC(=O)CN1CCC(c2noc3cc(F)ccc23)CC1 | 12.7% |
| CC(C)N1CCCC(CNC(=O)CN(C)S(=O)(=O)c2ccccc2)C1 (stereo not given) | -1.71% |
| CCOC(=O)NC1CCCN(c2cncc(Br)c2)C1 (stereo not given) | 15.7% |
| CCOCc1ccc(NC(=O)N2CCOC3(CCC3)C2)cc1 | -2.16% |
| Oc1ccc(Br)c(CNc2cccc(-c3nnc[nH]3)c2)c1 | 23.8% |
| CCCN(CCC)C(=O)c1cnn(C)c1C | 3.84% |
| Cc1cc(C2CCCN(Cc3noc(Cc4ccccc4)n3)C2)n[nH]1 (stereo not given) | 35% |
| CCN(CC(=O)NC(C)C)C(=O)c1csc(Cc2ccccc2)n1 | -2.97% |
| CC(=O)N1CCN(C(=O)NC(C)Cn2ccnc2)CC1 (stereo not given) | -4.12% |
| Cc1nn(C2CCCC2)c2nc(C(C)(C)CN3CCN(C)CC3)[nH]c12 | 14.1% |
| CCc1nnc2n1CCN(C(=O)C(C)Oc1cccc(C#N)c1)C2 (stereo not given) | 5.56% |
| CC(Oc1ccc2c(c1)OCO2)C(=O)N1CCC(N2CCOCC2)CC1 (stereo not given) | -2.63% |
| Cc1cc(C)n(CC2CCN(CC(O)COc3ccccc3)CC2)n1 (stereo not given) | 2.9% |
| CSc1ccc(C(=O)C2CCCN(C(=O)CCCn3cncn3)C2)cc1 (stereo not given) | 9.79% |
| CN1CCCC(CCC(=O)NCCc2nnc(N)s2)C1 (stereo not given) | -1.67% |
| COc1ccccc1CNC(=O)C(C)N1CC(n2nc(C)cc2C)C1 (stereo not given) | 3.14% |
| O=C1NCCN(Cc2ccccc2)C1CC(=O)N1CCc2n[nH]cc2C1 (stereo not given) | -20.4% |
| N#Cc1ccc(NCc2cccnc2N2CCC(C(N)=O)CC2)cn1 | 2.13% |

| SMILES | Percent Effect |
| --- | --- |
| Cc1cccc(C(C(=O)NC(C)(C)CN2CCOCC2)N(C)C)c1 (stereo not given) | -14.1% |
| CC(CN1CCOC1=O)NC(=O)c1cccc(C#N)c1 (stereo not given) | 11.8% |
| Cc1ccccc1CNC(=O)CNc1ccc(OC2CCOC2)cc1 (stereo not given) | 10.2% |
| C=C(C)COc1cccc(CNCCc2nc(N)cc(O)n2)c1 | 3.76% |
| COCC(C)(O)CNC(=O)c1cc(-c2cc(OC)ccc2OC)nn1C (stereo not given) | 1.19% |
| CCn1cc(NC(=O)c2cccc(CN3C[C@@H](C)O[C@@H](C)C3)c2)nn1 | 1.85% |
| CN(c1ncc(S(N)(=O)=O)s1)C1CCc2ccccc21 (stereo not given) | 8.8% |
| CC1CCC(O)(CSc2nnnn2C)CC1 (stereo not given) | 3.45% |
| COCCC(=O)NCc1ccc(-c2ncncc2C(=O)N(C)C)cc1 | -7.24% |
| COCCNc1ccc(CC2CCCN(c3ncccn3)C2)nn1 (stereo not given) | 6.13% |
| CSCC[C@H](NC(C)=O)C(=O)N(C)Cc1ccc(-n2cccn2)cc1 | -8.05% |
| CSCC(C)(O)CNS(=O)(=O)c1ccc(Br)cc1 (stereo not given) | -4.9% |
| CCNc1ncc(C(=O)NCCc2csc(-c3ncccn3)n2)cn1 | -8.34% |
| Cc1c(NC(=O)CN2CCN(C3CCCC3)C(=O)C2)cnn1C | 2.4% |
| COCCOc1ncccc1NCc1nc2ccccc2n1C | 7.32% |
| COCC(=O)N1CCCC1(C(=O)N(C)C)c1cnccn1 (stereo not given) | 6.8% |
| CCSCc1cccc(NCc2cccnc2)c1 | 5.73% |
| c1ccn2c(C3CCCN3Cc3nc(C4CC4)no3)nnc2c1 (stereo not given) | 2.28% |
| COc1ccc(OCc2noc(CN(C)C3CCS(=O)(=O)C3)n2)cc1 (stereo not given) | -2.23% |
| CN(CCNC(=O)Nc1nccs1)Cc1ccc(F)cc1 | -0.57% |
